Compounds with a hit are over-represented: about 3.1% of the library has one in this group of screens.
Vif-APOBEC3G blk – inhibitors of Vif-APOBEC3G interaction. Q9HC16. HeLa A3G-eYFP + Vif (tagged APOBEC3G with the HIV-1 protein that degrades it), YFP fluorescence, overnight. Potency, µM (top dose mostly 46.1 µM), usual class: inhibitors. hit rate 0.076% among 410,000; also: nearly all actives have a fitted effect of over 60% in size
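HeLa cells stably expressing Vif and C-terminally eYFP-tagged A3G, seeded overnight at 37 deg C, then exposed to compound by pintool overnight at 37 deg C. Rise in yellow fluorescence (Ex 488/Em 500-530, Acumen) marks blocked Vif-driven A3G degradation.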
TSHR antagonist – human thyrotropin receptor antagonism; P16473; TSHR-expressing cells, TSH-stimulated cAMP HTRF, 2 h; hits give low values; activity change, negative = inhibition, % at 11.5 µM; hit rate 0.2% among 330,000;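 active = activity change below a set negative limit, meaning inhibition stronger than a set level, cut at about -70% in these data; inconclusive = activity change between two set negative limits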
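Antagonism was scored as loss of TSH-driven cAMP in TSHR cells, stimulated with 4nM TSH (EC80) for 2 hours at 37 deg C and detected by homogeneous HTRF competition immunoassay.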
VDR inh – blocks the human vitamin D receptor; hit rate 0.93% among 400,000; Potency, µM, most hits filed as inhibitors; VDR-SRC2-3 peptide fluorescence polarization, 2 h; AID 504847; P11473
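After 23 nl compound addition and a short centrifugation, plates sat for 2 hours at ambient temperature; polarization of fluorescence then indicated loss of VDR binding to peptide SRC2-3.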
PLK1 PBD block – PLK1 (human) polo-box domain binding inhibition; hit rate 2.8% among 360,000; Potency, µM, hits mostly inhibitors; AID 720504; P53350; Plk1 PBD binding of FITC phosphopeptide, fluorescence polarization; also: series mostly up to about 57 µM; nearly all actives have a fitted effect of over 65% in size
Target sequence (P53350 whole entry, looked up, the tested form may be a part): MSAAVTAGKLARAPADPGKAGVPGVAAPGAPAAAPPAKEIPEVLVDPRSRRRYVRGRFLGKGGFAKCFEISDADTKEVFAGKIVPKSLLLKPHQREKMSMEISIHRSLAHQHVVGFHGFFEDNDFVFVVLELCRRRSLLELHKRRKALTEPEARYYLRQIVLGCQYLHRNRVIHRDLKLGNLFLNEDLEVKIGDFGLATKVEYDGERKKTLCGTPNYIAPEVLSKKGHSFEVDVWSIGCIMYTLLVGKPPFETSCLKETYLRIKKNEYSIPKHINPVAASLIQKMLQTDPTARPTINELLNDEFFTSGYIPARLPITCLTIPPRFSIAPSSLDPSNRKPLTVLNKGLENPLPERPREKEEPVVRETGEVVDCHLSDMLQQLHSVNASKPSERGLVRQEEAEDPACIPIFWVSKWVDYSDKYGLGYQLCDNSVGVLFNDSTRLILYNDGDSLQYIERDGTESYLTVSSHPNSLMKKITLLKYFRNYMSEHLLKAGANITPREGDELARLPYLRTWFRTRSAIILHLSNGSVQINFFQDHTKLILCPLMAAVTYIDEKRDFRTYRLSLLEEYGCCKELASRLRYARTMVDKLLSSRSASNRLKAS
Vif-A3F inh – blocks the Vif interaction with APOBEC3F; Potency, µM (titrated, usually from 46.1 µM); HeLa A3F-eYFP + Vif (tagged APOBEC3F with the HIV-1 protein that degrades it), YFP fluorescence increase; hit rate 0.2% among 390,000; also: nearly all actives have a fitted effect of over 65% in size
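HeLa cells stably expressing A3F-eYFP plus Vif, plated and incubated overnight at 37 deg C, then exposed to compounds overnight at 37 deg C. Blocked degradation read as raised yellow fluorescence (Ex 488/Em 500-530).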
Hits are given with their value. Unless noted, calls follow the shape of the dose curve; as a rule, active = well fitted curve in the direction sought with a large enough effect; inconclusive = small, poorly fitted or top-dose-only effect, or another doubt; inactive = no such curve, though single readings can be large; an effect the other way counts as inactive or inconclusive.

COc1ccc2[nH]cc(CCNc3ncncc3-c3cccc(C#N)c3)c2c1 was read as VDR inh inactive.
Screening O=C(COc1ccccc1F)NC12CC3CC(CC(C3)C1)C2 returned Vif-APOBEC3G blk inactive, TSHR antagonist inactive, VDR inh inconclusive, PLK1 PBD block 30µM and Vif-A3F inh inactive.
`CCc1nc2ccccc2n1CC(=O)N1CCN(Cc2ccccc2)CC1` gave Vif-APOBEC3G blk inactive, TSHR antagonist inactive, VDR inh inactive, PLK1 PBD block 21.2µM and Vif-A3F inh inactive.
Oc1ccccc1N=Cc1c(O)ccc2ccccc12 was read as Vif-APOBEC3G blk inconclusive, TSHR antagonist inactive, VDR inh inactive, PLK1 PBD block inactive and Vif-A3F inh inactive.
Cc1cccc(-c2c(NC(=O)c3ccco3)oc3c(C)cccc3c2=O)c1 was read as Vif-APOBEC3G blk inactive, TSHR antagonist inactive, VDR inh inactive, PLK1 PBD block inactive and Vif-A3F inh inactive.
For Cc1ccccc1CN1C2=NCCN2c2ccccc21 the results were Vif-APOBEC3G blk inactive, TSHR antagonist inactive, VDR inh inactive, PLK1 PBD block 27µM and Vif-A3F inh inactive.
CCOc1ccc(NC(=S)NC(=O)/C=C/c2ccco2)cc1 was read as Vif-APOBEC3G blk inconclusive, TSHR antagonist inactive, VDR inh inactive, PLK1 PBD block inactive and Vif-A3F inh inactive.
Screening CCOC(=O)c1c(C)n(C)c2ccc(OC)c(NC(=O)c3cccs3)c12 returned Vif-APOBEC3G blk inactive, TSHR antagonist inactive, VDR inh inactive, PLK1 PBD block 29.9µM and Vif-A3F inh inactive.
For COc1nccnc1NS(=O)(=O)c1ccc(NC(=S)NC(=O)/C=C/c2ccccc2)cc1 the results were Vif-APOBEC3G blk inactive, TSHR antagonist inactive, VDR inh inconclusive, PLK1 PBD block 30µM and Vif-A3F inh inactive.
For CCC(=O)N1CCc2cc(-c3csc(NC(=O)c4ccco4)n3)ccc21 the results were Vif-APOBEC3G blk inactive, TSHR antagonist inactive, VDR inh inactive, PLK1 PBD block inactive and Vif-A3F inh inactive.
O=C1NC(=S)N/C1=C/c1cccnc1 was read as Vif-APOBEC3G blk inactive, TSHR antagonist inactive, VDR inh inactive, PLK1 PBD block 24µM and Vif-A3F inh inactive.
For CC(=O)Nc1ccc(/C=C/c2ccnc3ccccc23)cc1[N+](=O)[O-] the results were Vif-APOBEC3G blk inactive.
`CCc1ccc(C=O)cc1` gave Vif-APOBEC3G blk inactive.
For OCCN1CCN(C(=S)c2ccc(Br)cc2)CC1 the results were Vif-APOBEC3G blk inactive, TSHR antagonist inactive, VDR inh inactive, PLK1 PBD block 6.7µM and Vif-A3F inh inactive.
Screening CCOc1cc(C2NC(=O)CCC2[N+](=O)[O-])cc(Br)c1OC (stereo not drawn) returned Vif-APOBEC3G blk inactive, TSHR antagonist inactive, VDR inh inconclusive, PLK1 PBD block 27µM and Vif-A3F inh inactive.
For COC(=O)C(CC(=O)O)NCc1ccco1 (stereo not drawn) the results were Vif-APOBEC3G blk inactive, TSHR antagonist inactive, VDR inh inactive, PLK1 PBD block 12µM and Vif-A3F inh inactive.
`c1cc2c(cc1Cc1cncc(Cc3ccc4c(c3)OCO4)c1)OCO2` gave Vif-APOBEC3G blk inactive.
COc1cccc(CNCCSc2nnnn2C)c1OCc1ccc(Cl)cc1Cl was read as Vif-APOBEC3G blk inactive, VDR inh inactive and Vif-A3F inh inactive.
Cc1cccc(-c2nsc(SCC(=O)NCc3ccco3)n2)c1 was read as Vif-APOBEC3G blk inactive, TSHR antagonist inactive, VDR inh inactive, PLK1 PBD block 21.2µM and Vif-A3F inh inactive.
For Nc1ncc(Br)cc1S(=O)(=O)NCCC(=O)NC1CCCCC1 the results were Vif-APOBEC3G blk inactive, TSHR antagonist inactive, VDR inh inactive, PLK1 PBD block 26.7µM and Vif-A3F inh inactive.
COc1ccc(C2/C=C\CC(NC(=O)OCC3c4ccccc4-c4ccccc43)CC(=O)N2Cc2cccc(F)c2)cc1 (stereo not drawn) was read as VDR inh inactive.
Screening Cc1ccc(C(=O)c2oc3ccccc3c2NC(=O)COc2ccccc2Cl)cc1 returned Vif-APOBEC3G blk inactive, VDR inh inactive and Vif-A3F inh inactive.
CN(C)c1ccc(/C=C/C(=O)c2cc(Cl)ccc2O)cc1 was read as Vif-APOBEC3G blk inactive, TSHR antagonist inactive, VDR inh inactive, PLK1 PBD block inactive and Vif-A3F inh inactive.
For O=C(c1cc(-c2ccco2)nn1-c1cccc(Cl)c1)N1CCCCC1 the results were Vif-APOBEC3G blk inconclusive, TSHR antagonist inactive, VDR inh inconclusive, PLK1 PBD block 26.7µM and Vif-A3F inh inactive.
Screening COc1ccc(/C=C2/C(=O)N=C(N)N2C)cc1OC returned Vif-APOBEC3G blk inactive, TSHR antagonist inactive, VDR inh inactive, PLK1 PBD block inactive and Vif-A3F inh inconclusive.
`Cn1c(SCC(=O)NC2CC2)nnc1-c1ccccc1Cl` gave Vif-APOBEC3G blk inactive, TSHR antagonist inactive, VDR inh inactive, PLK1 PBD block 27µM and Vif-A3F inh inactive.
Screening COc1ccc(CCNC(=O)c2cnn3c2NC(=C2CC2)C=C3C(F)F)cc1OC returned Vif-APOBEC3G blk inactive.
For CC1=C(C(=O)OCc2ccc3nsnc3c2)N2C(=O)[C@@H](NC(=O)OCc3ccc4nsnc4c3)[C@H]2SC1 the results were Vif-APOBEC3G blk inactive.
For CCOc1cc(C2C3=C(CCCC3=O)OC3=C2C(=O)CCC3)cc([N+](=O)[O-])c1O the results were Vif-APOBEC3G blk inactive, TSHR antagonist inactive, VDR inh inactive, PLK1 PBD block inactive and Vif-A3F inh inactive.
`COc1cc(NC(=O)CSc2ncnc3sc4c(c23)CCC(C)C4)c(C(=O)O)cc1OC` (stereo not drawn) gave Vif-APOBEC3G blk inactive, TSHR antagonist inactive, VDR inh inactive, PLK1 PBD block 17µM and Vif-A3F inh inactive.
For O=C1CCc2cc(S(=O)(=O)N3CCC(C(=O)NCCC4=CCCCC4)CC3)ccc2N1 the results were Vif-APOBEC3G blk inactive, TSHR antagonist inactive, VDR inh inactive, PLK1 PBD block 21µM and Vif-A3F inh inactive.
CCCCCc1c2c(cc(O)c1C(=O)O)OC(=O)c1cc(C(=O)CCCC)c(OC)cc1O2 was read as Vif-APOBEC3G blk inactive, TSHR antagonist inactive, VDR inh 79.4µM, PLK1 PBD block 21.2µM and Vif-A3F inh inactive.
